Test results published in the supplement of paper PMC10849652.
The full data set covers some 7,900 targets. This sample favours those with a hit. About 0.6% of all pairs of compound and target were hits.

What was measured:
Assay in all cases: log2 fold change, soluble protein after heating vs DMSO (PISA); higher = thermal stabilisation; K562 cells, 10 uM, 30 min; active = over 0.2 and 3.5 SD of the protein, either way, in both replicates (recomputed)
[1] = compound: C1=CC=C(C=C1)[C@H](COC2=CC3=C(C=C2)NC(=O)N3)NC(=O)C4=CC=CN(C4=O)CC5=CC(=C(C=C5)F)F
How it was run: (§1)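 Values are thermal stability changes relative to control samples and are taken from duplicates. They are stated as log2 fold changes. Before quantification by TMTpro 16plex LC-MS/MS with equalised channel sums, K562 cells at 2×10^6 cells/mL were treated with 10 μM compound for 30 min, heated in aliquots for 3 min across 48°C-58°C, pooled, extracted in PBS with 0.5% NP-40 at 4°C, and centrifuged at 21,000xg for 90 min to give the soluble supernatant.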

[2] = compound: CC1=C(SC2=C1C(=N[C@H](C3=NN=C(N32)C)CC(=O)N)C4=CC=C(C=C4)Cl)C
How it was run: as §1

[3] = compound: CC1=C2C(=CC=C1)N=C(N(C2=O)C3=CC=CC=C3C)CN4C=NC5=C(N=CN=C54)N
How it was run: as §1

[4] = compound: Cc1sc2c(c1C)C(c1ccc(Cl)cc1)=N[C@@H](CC(=O)OC(C)(C)C)c1nnc(C)n1-2
How it was run: as §1

[5] = compound: c1ccc([C@@H]2C[C@H]2NC2CCNCC2)cc1
How it was run: as §1

Measured: log2 fold change

HEXB (UniProt P07686)
Chain of UniProt P07686 (P07686 whole entry, looked up): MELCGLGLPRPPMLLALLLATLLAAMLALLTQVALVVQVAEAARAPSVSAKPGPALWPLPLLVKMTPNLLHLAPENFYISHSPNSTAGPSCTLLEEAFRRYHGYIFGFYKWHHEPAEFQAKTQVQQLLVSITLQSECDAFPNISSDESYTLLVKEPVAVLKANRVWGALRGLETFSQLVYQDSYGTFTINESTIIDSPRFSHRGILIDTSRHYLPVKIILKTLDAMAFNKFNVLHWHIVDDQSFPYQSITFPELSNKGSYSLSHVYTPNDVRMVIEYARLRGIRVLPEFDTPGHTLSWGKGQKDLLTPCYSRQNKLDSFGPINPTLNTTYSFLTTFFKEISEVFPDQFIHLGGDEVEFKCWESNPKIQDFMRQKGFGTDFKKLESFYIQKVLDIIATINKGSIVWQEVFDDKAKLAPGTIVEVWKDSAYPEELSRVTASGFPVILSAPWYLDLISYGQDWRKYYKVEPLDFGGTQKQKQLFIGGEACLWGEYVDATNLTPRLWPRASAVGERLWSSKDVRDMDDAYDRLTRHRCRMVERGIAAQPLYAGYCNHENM
inactive: [1] 0.028 | [2] 0.005 | [3] 0.064 | [4] -0.008 | [5] 0.016

GMEB2 (UniProt Q9UKD1)
inactive: [1] 0.037 | [2] 0.073 | [3] 0.068 | [4] -0.007 | [5] -0.016

FANCI (UniProt Q9NVI1)
inactive: [1] -0.071 | [2] 0.028 | [3] 0.109 | [4] -0.008 | [5] -0.037

GINS2 (UniProt Q9Y248)
Chain of UniProt Q9Y248 (Q9Y248 whole entry, looked up): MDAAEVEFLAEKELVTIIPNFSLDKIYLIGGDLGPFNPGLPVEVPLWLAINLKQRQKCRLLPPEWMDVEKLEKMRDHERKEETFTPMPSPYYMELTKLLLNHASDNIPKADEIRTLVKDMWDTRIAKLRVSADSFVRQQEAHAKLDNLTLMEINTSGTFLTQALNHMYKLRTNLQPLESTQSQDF
inactive: [1] -0.011 | [2] 0.102 | [3] 0.115 | [4] -0.033 | [5] -0.026

GLUD2 (UniProt P49448)
inactive: [1] 0.026 | [2] 0.061 | [3] -0.029 | [4] 0.047 | [5] -0.005

GTF2H3 (UniProt Q13889)
inactive: [1] 0.062 | [2] 0.065 | [3] 0.099 | [4] 0.048 | [5] 0.017

GCDH (UniProt Q92947)
Chain of UniProt Q92947 (Q92947 whole entry, looked up): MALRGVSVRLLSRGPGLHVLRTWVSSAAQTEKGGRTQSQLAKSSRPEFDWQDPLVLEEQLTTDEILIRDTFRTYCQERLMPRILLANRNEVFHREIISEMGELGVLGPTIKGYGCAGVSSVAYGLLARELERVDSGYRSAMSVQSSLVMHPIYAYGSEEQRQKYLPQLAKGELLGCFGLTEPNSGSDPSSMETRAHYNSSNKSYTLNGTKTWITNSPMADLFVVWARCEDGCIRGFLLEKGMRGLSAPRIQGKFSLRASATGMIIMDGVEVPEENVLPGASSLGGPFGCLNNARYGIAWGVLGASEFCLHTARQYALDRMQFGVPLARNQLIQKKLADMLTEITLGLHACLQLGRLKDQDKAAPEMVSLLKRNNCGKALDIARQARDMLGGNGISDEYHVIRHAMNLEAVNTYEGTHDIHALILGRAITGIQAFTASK
inactive: [1] 0.021 | [2] 0.012 | [3] 0.036 | [4] -0.043 | [5] -0.019

HMGN1 (UniProt P05114)
Chain of UniProt P05114 (P05114 whole entry, looked up): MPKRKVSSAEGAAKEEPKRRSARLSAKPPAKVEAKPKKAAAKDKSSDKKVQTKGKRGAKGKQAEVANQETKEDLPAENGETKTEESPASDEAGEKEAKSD
inactive: [1] 0.042 | [2] -0.023 | [3] -0.119 | [4] 0.027 | [5] 0.048

HDAC6 (UniProt Q9UBN7)
inactive: [1] 0.159 | [2] 0.008 | [3] -0.001 | [4] -0.002 | [5] 0.009

GGT7 (UniProt Q9UJ14)
inactive: [1] 0.028 | [2] -0.055 | [3] -0.069 | [4] 0.026 | [5] 0.032

GTF2A1 (UniProt P52655)
Chain of UniProt P52655 (P52655 whole entry, looked up): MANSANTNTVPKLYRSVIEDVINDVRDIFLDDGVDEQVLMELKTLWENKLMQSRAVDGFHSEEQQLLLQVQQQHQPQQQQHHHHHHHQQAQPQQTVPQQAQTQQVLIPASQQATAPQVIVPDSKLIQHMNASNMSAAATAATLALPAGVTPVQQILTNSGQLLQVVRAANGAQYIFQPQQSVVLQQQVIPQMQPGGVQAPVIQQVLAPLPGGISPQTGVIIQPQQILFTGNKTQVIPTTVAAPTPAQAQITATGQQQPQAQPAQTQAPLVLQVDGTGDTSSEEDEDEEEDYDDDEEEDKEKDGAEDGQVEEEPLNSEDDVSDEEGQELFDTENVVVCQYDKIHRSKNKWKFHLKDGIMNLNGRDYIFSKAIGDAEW
inactive: [1] 0.04 | [2] -0.021 | [3] -0.01 | [4] -0.004 | [5] -0.006

HOMER1 (UniProt Q86YM7)
inactive: [1] -0.08 | [2] 0.035 | [3] 0.02 | [4] -0.005 | [5] 0.007

GALNT1 (UniProt Q10472)
Chain of UniProt Q10472 (Q10472 whole entry, looked up): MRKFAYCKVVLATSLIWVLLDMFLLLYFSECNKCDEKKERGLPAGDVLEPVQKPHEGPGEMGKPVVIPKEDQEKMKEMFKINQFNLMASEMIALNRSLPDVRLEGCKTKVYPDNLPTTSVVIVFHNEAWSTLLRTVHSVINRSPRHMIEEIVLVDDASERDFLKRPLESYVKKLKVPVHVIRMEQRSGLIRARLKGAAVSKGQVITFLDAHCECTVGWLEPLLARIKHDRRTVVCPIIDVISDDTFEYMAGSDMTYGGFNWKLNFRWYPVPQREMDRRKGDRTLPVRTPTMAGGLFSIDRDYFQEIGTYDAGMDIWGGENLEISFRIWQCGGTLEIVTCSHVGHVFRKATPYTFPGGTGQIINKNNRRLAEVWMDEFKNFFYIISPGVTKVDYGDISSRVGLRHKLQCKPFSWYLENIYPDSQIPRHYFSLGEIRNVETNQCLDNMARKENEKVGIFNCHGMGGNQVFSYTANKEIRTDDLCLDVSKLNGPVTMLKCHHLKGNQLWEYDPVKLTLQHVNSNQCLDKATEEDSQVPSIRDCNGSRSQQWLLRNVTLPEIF
inactive: [1] -0.034 | [2] 0.069 | [3] -0.002 | [4] -0.01 | [5] -0.007

HBZ, A0A494C057
inactive: [1] -0.047

FBXO3 (UniProt Q9UK99)
Chain of UniProt Q9UK99 (Q9UK99 whole entry, looked up): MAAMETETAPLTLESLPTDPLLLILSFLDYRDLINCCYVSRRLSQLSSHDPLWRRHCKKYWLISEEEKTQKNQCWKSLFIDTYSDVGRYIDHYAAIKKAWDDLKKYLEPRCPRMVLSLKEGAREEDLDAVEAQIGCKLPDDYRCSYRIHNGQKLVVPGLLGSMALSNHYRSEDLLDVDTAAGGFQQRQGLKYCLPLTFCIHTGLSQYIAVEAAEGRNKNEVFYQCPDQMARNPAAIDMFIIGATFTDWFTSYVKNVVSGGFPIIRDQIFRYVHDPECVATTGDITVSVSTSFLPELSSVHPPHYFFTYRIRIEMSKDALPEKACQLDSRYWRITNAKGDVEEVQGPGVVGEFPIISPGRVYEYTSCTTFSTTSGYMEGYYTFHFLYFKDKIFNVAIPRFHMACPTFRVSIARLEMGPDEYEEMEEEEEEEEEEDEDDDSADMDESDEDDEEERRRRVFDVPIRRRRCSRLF
inactive: [1] 0.006 | [2] -0.03 | [3] 0.033 | [4] 0.055 | [5] 0.127

GLA (UniProt P06280)
inactive: [1] 0.019 | [2] -0.019 | [3] -0.01 | [4] 0.007 | [5] 0.017

GSK3B isoform 2 (UniProt P49841)
inactive: [1] 0 | [2] 0.083 | [3] 0.026 | [4] -0.016 | [5] -0.008

HBQ1 (UniProt P09105)
Chain of UniProt P09105 (P09105 whole entry, looked up): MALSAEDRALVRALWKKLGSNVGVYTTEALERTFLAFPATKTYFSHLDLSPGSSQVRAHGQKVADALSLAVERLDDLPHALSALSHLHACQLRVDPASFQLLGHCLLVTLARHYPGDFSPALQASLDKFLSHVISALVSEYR
inactive: [1] 0.023 | [2] 0.135 | [3] 0.092 | [4] -0.147 | [5] -0.037

HSPA2 (UniProt P54652)
inactive: [1] 0.003

GATD1 (UniProt Q8NB37)
Chain of UniProt Q8NB37 (Q8NB37 whole entry, looked up): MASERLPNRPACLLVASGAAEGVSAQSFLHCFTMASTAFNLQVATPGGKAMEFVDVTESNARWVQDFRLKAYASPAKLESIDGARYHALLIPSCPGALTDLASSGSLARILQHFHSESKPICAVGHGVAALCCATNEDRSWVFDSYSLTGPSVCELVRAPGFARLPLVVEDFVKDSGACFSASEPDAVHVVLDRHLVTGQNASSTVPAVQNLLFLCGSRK
inactive: [1] -0.038 | [2] 0.043 | [3] 0.019 | [4] 0.019 | [5] 0.007

HADHA (UniProt P40939)
Chain of UniProt P40939 (P40939 whole entry, looked up): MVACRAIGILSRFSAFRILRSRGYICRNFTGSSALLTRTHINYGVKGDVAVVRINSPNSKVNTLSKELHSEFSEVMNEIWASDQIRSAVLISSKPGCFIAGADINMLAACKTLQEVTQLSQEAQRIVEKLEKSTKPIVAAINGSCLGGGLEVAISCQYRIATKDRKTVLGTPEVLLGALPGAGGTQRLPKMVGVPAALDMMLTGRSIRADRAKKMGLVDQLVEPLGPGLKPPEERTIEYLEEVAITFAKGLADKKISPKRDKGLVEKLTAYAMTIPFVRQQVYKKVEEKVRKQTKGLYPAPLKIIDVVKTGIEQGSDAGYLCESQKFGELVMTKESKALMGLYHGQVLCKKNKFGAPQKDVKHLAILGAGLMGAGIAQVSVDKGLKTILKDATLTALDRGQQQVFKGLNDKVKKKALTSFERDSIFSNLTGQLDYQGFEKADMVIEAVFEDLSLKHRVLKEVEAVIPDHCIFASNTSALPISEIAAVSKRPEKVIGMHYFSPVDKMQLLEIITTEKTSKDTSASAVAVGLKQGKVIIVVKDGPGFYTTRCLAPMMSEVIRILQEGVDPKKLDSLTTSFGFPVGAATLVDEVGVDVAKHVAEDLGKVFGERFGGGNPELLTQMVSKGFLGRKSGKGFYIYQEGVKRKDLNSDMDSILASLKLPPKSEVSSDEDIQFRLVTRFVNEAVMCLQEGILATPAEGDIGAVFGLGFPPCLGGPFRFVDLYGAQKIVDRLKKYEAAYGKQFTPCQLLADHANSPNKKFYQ
inactive: [1] -0.218 | [2] 0.254 | [3] 0.214 | [4] 0.256 | [5] -0.051

GNB2 (UniProt P62879)
inactive: [1] 0.025 | [2] 0.045 | [3] 0.029 | [4] -0.09 | [5] -0.015

FUNDC1 (UniProt Q8IVP5)
inactive: [1] 0.052

GHDC (UniProt Q8N2G8)
inactive: [1] 0.061 | [2] 0.016 | [3] 0.022 | [4] 0.031 | [5] -0.019

IDH3A (UniProt P50213)
Chain of UniProt P50213 (P50213 whole entry, looked up): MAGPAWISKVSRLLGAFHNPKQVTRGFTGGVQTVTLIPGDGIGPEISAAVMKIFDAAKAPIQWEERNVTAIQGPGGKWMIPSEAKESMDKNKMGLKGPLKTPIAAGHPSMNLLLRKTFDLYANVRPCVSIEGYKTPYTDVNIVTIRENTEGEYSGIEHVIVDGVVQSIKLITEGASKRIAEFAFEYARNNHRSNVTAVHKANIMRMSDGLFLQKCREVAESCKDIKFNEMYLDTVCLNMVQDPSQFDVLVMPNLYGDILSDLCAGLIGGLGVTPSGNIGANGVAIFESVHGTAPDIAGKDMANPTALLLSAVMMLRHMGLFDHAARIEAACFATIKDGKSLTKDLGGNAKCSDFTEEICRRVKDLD
inactive: [1] -0.029 | [2] 0.018 | [3] 0.026 | [4] -0.025 | [5] -0.005

HAX1 (UniProt O00165)
Chain of UniProt O00165 (O00165 whole entry, looked up): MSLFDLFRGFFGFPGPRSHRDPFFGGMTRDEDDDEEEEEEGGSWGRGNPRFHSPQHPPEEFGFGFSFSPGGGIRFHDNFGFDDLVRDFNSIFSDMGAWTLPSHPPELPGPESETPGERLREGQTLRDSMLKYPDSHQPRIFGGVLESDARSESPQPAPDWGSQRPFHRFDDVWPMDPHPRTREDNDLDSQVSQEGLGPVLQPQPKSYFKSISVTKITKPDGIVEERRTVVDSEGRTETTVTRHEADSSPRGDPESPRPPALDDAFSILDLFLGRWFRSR
inactive: [1] -0.112 | [2] -0.008 | [3] 0.063 | [4] 0.008 | [5] -0.002

HNRNPH2 (UniProt P55795)
Chain of UniProt P55795 (P55795 whole entry, looked up): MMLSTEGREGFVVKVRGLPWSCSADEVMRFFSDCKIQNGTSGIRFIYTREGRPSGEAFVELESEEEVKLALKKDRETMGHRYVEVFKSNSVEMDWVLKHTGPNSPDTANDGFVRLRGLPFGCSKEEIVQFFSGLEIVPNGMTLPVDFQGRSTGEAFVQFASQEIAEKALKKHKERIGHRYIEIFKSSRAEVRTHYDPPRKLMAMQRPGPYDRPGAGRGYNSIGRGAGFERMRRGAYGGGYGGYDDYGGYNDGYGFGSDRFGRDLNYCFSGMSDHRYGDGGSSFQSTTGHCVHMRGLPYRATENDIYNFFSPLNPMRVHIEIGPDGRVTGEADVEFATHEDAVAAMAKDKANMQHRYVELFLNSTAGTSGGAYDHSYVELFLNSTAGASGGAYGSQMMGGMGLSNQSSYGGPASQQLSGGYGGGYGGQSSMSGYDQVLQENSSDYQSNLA
inactive: [1] -0.096 | [2] -0.037 | [3] 0.097 | [4] -0.035 | [5] -0.003
